Experimental data taken from PubChem BioAssay (NCATS).
Inconclusive results are not listed. Activity calls are given as the source filed them. Calls follow the shape of the dose curve; as a rule, active = well fitted inhibition curve with a large enough effect; inconclusive = small, poorly fitted or top-dose-only effect; inactive = flat fitted curve, though single readings scatter.

Assay: Drug repurposing screens with cells derived from glioblastoma tumor samples (AID 1345199); also: nearly all actives have a fitted effect of over 40% in size
Conditions: GBM patient neurospheres viability, ATP luminescence, 48 h; at 45.9 µM (top of the series); tumour line B
Summary of the method: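 Primary testing used CD133+ neurospheres from four GBM patients, seven concentrations, 48 h exposure and ATP-based viability; confirmation added three slower-growing patient lines.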
% is scaled to controls: 0 for no effect and ±100 for the full control effect.

| SMILES | activity, negative = cell killing |
| --- | --- |
| C=Cc1ccccc1 | -11.1% (inactive) |
| CC(=O)S[C@@H]1CC2=CC(=O)CC[C@]2(C)[C@H]2CC[C@@]3(C)[C@@H](CC[C@@]34CCC(=O)O4)[C@H]12 | -27.2% (inactive) |
| CC[C@H]1OC(=O)[C@H](C)[C@@H](O[C@H]2C[C@@](C)(OC)[C@@H](O)[C@H](C)O2)[C@H](C)[C@@H](O[C@@H]2O[C@H](C)C[C@H](N(C)C)[C@H]2O)[C@](C)(O)C[C@@H](C)[C@@H]2N[C@@H](COCCOC)O[C@@H]([C@H]2C)[C@]1(C)O | -7.98% (inactive) |
| CC(C)(C)NC(=O)[C@H]1CC[C@H]2[C@@H]3CC=C4C=C(C(=O)O)CC[C@]4(C)[C@H]3CC[C@]12C | -3.87% (inactive) |
| C=C1CC2C3CCC4=CC(=O)C=C[C@]4(C)[C@@]3(F)[C@@H](O)C[C@]2(C)[C@@]1(O)C(=O)COC(C)=O (stereo partly drawn) | -0.0683% (inactive) |
| O.O=C([O-])CC([S-])C(=O)[O-].[Au+].[Na+].[Na+] (stereo not drawn) | -5.96% (inactive) |
| CCOc1ccc(N=C(C)Nc2ccc(OCC)cc2)cc1 | -12.2% (inactive) |
| COC1=C(C(=O)O)N2C(=O)[C@@H](NC(=O)[C@H](N)C3=CCC=CC3)[C@H]2SC1 | -9.93% (inactive) |
| O=C(Nc1ccc(/C=C/c2ccc(NC(=O)c3cc(S(=O)(=O)O)c4cccnc4c3O)cc2S(=O)(=O)O)c(S(=O)(=O)O)c1)c1cc(S(=O)(=O)O)c2cccnc2c1O | -15.1% (inactive) |
| CC(C(=O)O)c1ccc(C2CCCCC2)c2ccccc12 (stereo not drawn) | -3.21% (inactive) |
| NCCC[C@H](N)C(=O)O | -11.7% (inactive) |
| CC(=O)OC[C@H]1O[C@@H](O[C@H]2[C@H](O)[C@@H](OC(=O)c3ccccc3C(=O)O)[C@H](O)O[C@@H]2COC(C)=O)[C@H](O)[C@@H](OC(=O)c2ccccc2C(=O)O)[C@@H]1O | -10.5% (inactive) |
| C[C@]12CC[C@@H]3c4ccc(OS(=O)(=O)O)cc4CC[C@H]3[C@@H]1CCC2=O | -10.8% (inactive) |
| CCCCCCCCCCCCCCCC(=O)OC[C@@H](COP(=O)([O-])OCC[N+](C)(C)C)OC(=O)CCCCCCCCCCCCCCC | -16.6% (inactive) |
| N[C@@H](C(=O)N[C@H]1C(=O)N2C(C(=O)O)=C(Cl)CC[C@H]12)c1ccccc1 | 3.07% (inactive) |
| CCC(C)(C)OC(=O)N[C@@H](Cc1c[nH]c2ccccc12)C(=O)N[C@@H](CCSC)C(=O)N[C@@H](CC(=O)O)C(=O)N[C@@H](Cc1ccccc1)C(N)=O | -2.77% (inactive) |
| CO[C@H]1[C@@H](O)[C@H](N)[C@@H](O[C@H]2O[C@H]([C@H](C)N)CC[C@H]2N)[C@H](O)[C@@H]1N(C)C(=O)CN | -11.8% (inactive) |

| SMILES | activity, negative = cell killing |
| --- | --- |
| CCCCCCCCCC(=O)O | -8.75% (inactive) |
| COc1cc(C[C@@H]2NCCc3cc(O)c(O)cc32)cc(OC)c1OC | 13.6% (inactive) |
| NNc1nnc(Cc2ccncc2)c2ccccc12 | -17.7% (inactive) |
| NCCCC(=O)O | -13.9% (inactive) |
| CC(=O)O[C@H]1C[C@@H]2CC[C@@H]3[C@H](CC[C@@]4(C)[C@H]3C[C@H](N3CC[N+](C)(C)CC3)[C@@H]4OC(C)=O)[C@@]2(C)C[C@@H]1N1CC[N+](C)(C)CC1 | -3.42% (inactive) |
| O=C(O)CC(O)(CC(=O)O)C(=O)O | -4.79% (inactive) |
| O=C(O)c1ccccc1[O-].O=C(O)c1ccccc1[O-].[Zn+2] | -5.99% (inactive) |
| O=C[C@H](O)[C@@H](O)[C@H](O)[C@H](O)CO | -4.49% (inactive) |
| COc1cc2[nH]c(C)c(CCN3CCN(c4ccccc4)CC3)c2cc1OC | -18.7% (inactive) |
| Cc1ccc(C2(O)CCN(CCCC(=O)c3ccc(F)cc3)CC2)cc1 | -26.3% (inactive) |
| COc1ccc(CNCC(O)COc2ccc3[nH]c(=O)ccc3c2)cc1OC (stereo not drawn) | -3.95% (inactive) |
| CCCCCCCCCCCCCCCCCC(=O)OCCO | -18.6% (inactive) |
| CN(C)Cc1ccccc1 | -9.24% (inactive) |
| CCC(=O)OCC(=O)[C@@]1(OC(=O)CC)[C@@H](C)C[C@H]2[C@@H]3CCC4=CC(=O)C=C[C@]4(C)[C@@]3(Cl)[C@@H](O)C[C@@]21C | -9.44% (inactive) |
| Cc1cccc(C)c1N(CCCc1cccnc1)C(=O)C(C)N (stereo not drawn) | -3.85% (inactive) |
| CCOC(=O)[C@H](CCc1ccccc1)N[C@H]1CCCN2CCC[C@@H](C(=O)O)N2C1=O | -17.5% (inactive) |
